Results on eleven compounds are retold here after PubChem BioAssay (NCATS).

Each structure is given as a SMILES string. Records with an inconclusive call do not appear. Unmarked numbers belong to inactive results. Activity calls are given as the source filed them. Calls follow the shape of the dose curve; as a rule, active = well fitted inhibition curve with a large enough effect; inconclusive = small, poorly fitted or top-dose-only effect; inactive = no such curve, though single readings can be large or run the other way.
% is scaled to controls: 0 for no effect and ±100 for the full control effect; potency is read from the fitted curve at half-maximal effect.

Chain of N-terminal Xaa-Pro-Lys N-methyltransferase 1 (Homo sapiens) (Q9BV86 whole entry, looked up): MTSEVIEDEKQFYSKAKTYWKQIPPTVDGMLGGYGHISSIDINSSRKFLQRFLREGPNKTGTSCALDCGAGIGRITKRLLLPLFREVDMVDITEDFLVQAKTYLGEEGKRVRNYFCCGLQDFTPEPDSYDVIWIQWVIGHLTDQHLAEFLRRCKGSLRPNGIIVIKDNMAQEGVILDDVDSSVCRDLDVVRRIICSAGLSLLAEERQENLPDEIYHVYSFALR

The assay deals with N-terminal Xaa-Pro-Lys N-methyltransferase 1 (Homo sapiens) (UniProt Q9BV86). The assay can be described thus: qHTS Assay for Inhibitors of N-terminal methyltransferase 1 (NTMT1): LOPAC validation of the NTMT1 SAHH-coupled ThioGlo3 Assay (AID 1347143).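 Also: SAH from peptide methylation measured as thiol fluorescence via SAHH coupling and ThioGlo3; nearly all actives have a fitted effect of over 70% in size.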 As to conditions: recombinant NTMT1, SAHH-coupled ThioGlo3 fluorescence; series mostly up to 114 µM; activity change, negative = inhibition: at the top concentration. A digest of the protocol:
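In this qHTS pilot against the LOPAC set, 125nM NTMT1 met compounds tested at multiple concentrations, and fluorescence was normalized to background.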
Regarding `CCCN1CCc2cc(O)cc3c2[C@H]1Cc1ccc(O)c(O)c1-3`, the Potency was 35.5 µM (active).
For `CCCN1CCC[C@@H](c2cccc(O)c2)C1`, the “activity change, negative = inhibition” value is -12.8%.
Still for that read-out and setting: the result for `COc1ccc(OC)c(C(O)C(C)N)c1` (stereo unspecified) reads -18.9%; that for `CC(N)c1cccc(Cl)c1Cl` (stereo unspecified), -14.9%.
Still for that read-out and setting: the figure for `C[C@@H]1O[C@@H](O[C@H]2C[C@@H](O)[C@]3(CO)[C@@H]4C(CC[C@]3(O)C2)[C@@]2(O)CC[C@H]([C@@H]3COC(=O)C3)[C@@]2(C)C[C@H]4O)[C@H](O)[C@H](O)[C@H]1O` (stereo partly specified) is -9.75%; for `c1ccc2cc(CC3=NCCN3)ccc2c1` it is -17.8%.
The same measure, in the same setting: the result for `NC(CCCCCP(=O)(O)O)C(=O)O` (stereo unspecified) reads -7.93%.
As for `O=S1(=O)N(CCN2CC=C(c3c[nH]c4cc(F)ccc34)CC2)c2cccc3c2N1CCC3`, the Potency is 50.1 µM (active).
Take `[Cl-].[Cl][Pt].[NH2-].[NH2-].c1ccncc1`: the Potency is 7.08 µM (active).
In the case of `CCCC[N+]1(C)C2CC(OC(=O)[C@H](CO)c3ccccc3)CC1C1OC12` (stereo partly specified), the “activity change, negative = inhibition” value was -19.4%.
As for `C[N+]1(C)CCN(c2ccccc2)CC1`, the Potency is 28.2 µM (active).
